Compound activity from PubChem BioAssay.
Compounds with a hit are over-represented: about 1.4% of the library has one in this group of screens.
AF4-AF9 inh – inhibitors of human MLL-AF4/AF9 interaction; inhibition, % at 10 µM; AID 651704; AlphaScreen, biotin-AF4 peptide binding to FLAG-AF9; 350,000 tested, 0.47% active; P42568;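 active means every replicate reaching a set inhibition limit, whatever the replicate mean, cut at about 25% in these data; inconclusive means mean inhibition reaches that limit but some replicates miss it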;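 further: 0% = plate neutral control median and 100% = total signal loss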
Target sequence (P42568 whole entry, looked up): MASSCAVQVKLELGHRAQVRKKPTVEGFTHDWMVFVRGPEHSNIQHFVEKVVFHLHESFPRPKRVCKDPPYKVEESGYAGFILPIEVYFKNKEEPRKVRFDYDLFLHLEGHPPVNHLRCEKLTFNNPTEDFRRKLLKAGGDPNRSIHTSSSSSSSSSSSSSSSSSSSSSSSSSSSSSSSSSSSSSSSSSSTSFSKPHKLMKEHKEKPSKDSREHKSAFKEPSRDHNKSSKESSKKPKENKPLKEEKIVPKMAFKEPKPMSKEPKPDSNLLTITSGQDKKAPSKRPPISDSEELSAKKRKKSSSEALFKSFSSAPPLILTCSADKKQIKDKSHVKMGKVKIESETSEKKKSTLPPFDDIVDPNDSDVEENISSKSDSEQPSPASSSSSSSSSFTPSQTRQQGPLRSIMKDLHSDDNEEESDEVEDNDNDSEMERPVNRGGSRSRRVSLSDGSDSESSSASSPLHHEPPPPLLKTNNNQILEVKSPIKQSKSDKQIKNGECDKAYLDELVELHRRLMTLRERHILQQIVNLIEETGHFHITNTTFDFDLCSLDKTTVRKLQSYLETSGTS
PGC1a acetyl inh – modulators of PGC1a acetylation; U2OS PGC1a acetylation, AlphaScreen anti-acetyl-lysine; with virally co-expressed GCN5 acetyltransferase; inhibition, % at 15.6 µM; 350,000 tested, 0.17% active; AID 651687;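 active means every replicate shows inhibition of at least 40%; inconclusive means mean inhibition at least 40% but some replicate below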;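 further: 0% = neutral control wells and 100% = positive control wells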
ERAP1 HTS inh – blocks human ERAP1 aminopeptidase activity; AID 652197; Q9NZ08; 340,000 tested, 0.15% active; recombinant ERAP1, Leu-AMC fluorescence, 60 min; inhibition, % at 10.7 µM;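 active means mean replicate inhibition of at least 30%, or all replicates individually reaching that 30% level; inactive means mean below 30% and not every replicate reaching it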;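 further: 0% = neutral control wells and 100% = L-leucinethiol positive control wells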
INS-1E GSIS act – primary screen for activators of insulin secretion dependent on glucose, INS-1E cells, GLuc reporter luminescence | 370,000 tested, 0.61% active | INS-1E GLuc reporter insulin secretion, 2-3 h | activation, % at 16.6 µM;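 active means lowest replicate activation of at least 40%, so every replicate reaches that level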;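 further: 0% = median of neutral control wells and 100% = median of IBMX positive control wells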
RAD54 branch – inhibitors of human RAD54 branch migration; Q92698; RAD54 Holliday junction branch migration, FAM/BHQ fluorescence; inhibition, % at 10.4 µM; 360,000 tested, 0.14% active; AID 602329;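 active means mean normalized replicate activity at least 40 and at least half of replicates scoring 40 or more; inconclusive means only one of the two criteria met; inactive means mean below 40 and under half of replicates reaching 40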;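 further: 0% = median of neutral control wells and 100% = median of positive control wells; inhibitors cause a drop in the FAM fluorescence signal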
RAD52 anneal inh – inhibitors of human RAD52 DNA annealing; recombinant RAD52 DNA annealing, FRET fluorescence; inhibition, % at 18.7 µM; 360,000 tested, 0.46% active; AID 651710;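 active means every replicate showing at least 50% inhibition; inconclusive means mean inhibition at least 50% but not in every replicate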
An asterisk follows results filed as active; u = inconclusive; x = not tested or not shown.

SMILES	AF4-AF9 inh	PGC1a acetyl inh	ERAP1 HTS inh	INS-1E GSIS act	RAD54 branch	RAD52 anneal inh
CC(C)CC(NC(=O)c1ccc(C#CC(C)(C)O)s1)C(=O)O (stereo not drawn)	-2	2	2	10	x	-2
COC(=O)C[C@@H]1CC[C@@H]2[C@H](COc3ccc(NC(=O)c4cccs4)cc3C(=O)N2C)O1	x	4	x	-7	-3	x
COC(=O)C1=C(C)N(Cc2ccc(C(F)(F)F)cc2)C(=NCc2ccccc2)NC1c1ccc(C(F)(F)F)cc1 (stereo not drawn)	9	x	-1	460*	x	-10
CCOC(=O)CCc1nc2ccccc2[nH]1	5	8	-2	10	-5	-14
Cc1cccc(-n2c(C)c(C)c3c(N)ncnc32)c1	10	x	3	49*	-9	-8
Cc1cccc(-c2ccc([C@H]3[C@H]4CN(C(=O)c5cccnc5)CCCCN4[C@H]3CO)cc2)c1	26*	-7	1	-8	-3	6
Cc1cc(N)c2cc(NC(=O)/C=C/c3ccccc3Cl)ccc2n1	x	80*	x	x	0	x
N=c1c2c(ncn1Cc1ccco1)Oc1c(ccc3ccccc13)C2c1ccccc1 (stereo not drawn)	x	x	x	-21	x	x
Cc1c(P(=S)(c2ccccc2)c2ccccc2)[n+]2ccccc2n1C/C=C/c1ccccc1	16	x	x	243*	21	41
CSc1ncccc1C(=O)Nc1ncc(C)s1	-2	-2	1	-8	-10	1
C[C@H]1CN([C@@H](C)CO)C(=O)c2cc(NS(=O)(=O)c3cn(C)cn3)ccc2O[C@H]1CN(C)S(=O)(=O)c1cn(C)cn1	x	6	x	22	x	x
COc1cc(O)c(C(CC(=O)N2CCN(c3ccccc3)CC2)c2ccc(N(C)C)cc2)c(OC)c1 (stereo not drawn)	28*	-6	x	-5	1	14
COc1ccc(C(=O)NCC(=O)OCC(=O)NC(=O)c2ccc(C(C)(C)C)cc2)cc1OC	4	3	-2	24	1	-1
C[C@H]1CCCCO[C@@H](CN(C)S(=O)(=O)c2ccc(F)cc2)[C@@H](C)CN([C@@H](C)CO)C(=O)c2cc(NC(=O)Nc3cccc4ccccc34)ccc2O1	-1	3	1	16	x	-21
CCC(=O)Nc1ccc2c(c1)C(=O)N(C)C[C@@H](OC)[C@H](C)CN(Cc1ccccc1F)[C@@H](C)CO2	30*	-10	3	-23	-4	-17
CN(C)CCNCCCNc1c2ccccc2nc2cccc([N+](=O)[O-])c12	17	3	2	x	x	81*
O=C(c1cccnc1)N1CC(=O)N2[C@H](C1)[C@H](c1ccc(/C=C/c3ccccc3)cc1)[C@@H]2CO	37*	0	4	-13	x	-8
C[C@@H]1CCCCO[C@H](CN(C)Cc2ccccc2)[C@@H](C)CN([C@@H](C)CO)C(=O)c2cc(NS(=O)(=O)c3ccc(Cl)cc3)ccc2O1	6	-10	-2	-22	-2	64*
CCC(=O)Nc1cc2nn(-c3ccc(OC)cc3)nc2cc1C	x	x	x	108*	-10	x
O=C(O)c1ccc(-n2nnnc2SCc2ccccc2F)cc1	-2	0	1	61*	11	-16
Cc1ccc(S(=O)(=O)Nc2ccc3c(c2)C(=O)N([C@@H](C)CO)C[C@H](C)[C@@H](CN(C)CC2CCCCC2)OCCCC[C@H](C)O3)cc1	17	-1	2	-1	5	55*
COc1ccccc1S(=O)(=O)N[C@@H]1CC[C@H](CCNC(=O)C2CC2)O[C@H]1CO	-1	-1	0	7	7	8
Cc1ccc(S(=O)(=O)Nc2ccc3c(c2)C(=O)N([C@@H](C)CO)C[C@H](C)[C@H](CN(C)C)O3)cc1	-4	-3	-1	8	0	0
O=C(O)C[C@@H]1C[C@@H]2c3cc(NC(=O)C4CCOCC4)ccc3O[C@@H]2[C@@H](CO)O1	x	x	x	-4	x	x
CN(C)c1ccc(NC(=O)Cn2cc3c(n2)CCCC3)cc1	31*	x	x	-14	12	19
SMILES	AF4-AF9 inh	PGC1a acetyl inh	ERAP1 HTS inh	INS-1E GSIS act	RAD54 branch	RAD52 anneal inh
Cc1ccc(-c2nc(C(=O)O)cs2)cc1	-6	x	0	17	x	-7
Cc1cc(NS(=O)(=O)c2ccc(NC(=O)C(C)Oc3ccc(Cl)cc3)cc2)no1 (stereo not drawn)	x	x	x	5	x	x
O=C(C[C@H]1CC[C@@H](NC(=O)c2cccnc2)[C@H](CO)O1)NCc1ccncn1	-2	-2	0	-1	2	-13
CCNc1nc(NCC)nc(OCC(=O)O)n1	-7	2	-3	17	x	-8
C[C@H](CO)N1C[C@H](C)[C@H](CN(C)Cc2ccccc2)OCCCC[C@H](C)Oc2ccc(NS(=O)(=O)c3ccc(F)cc3)cc2C1=O	37*	8	0	-17	-11	77*
Cc1cc(C)n(C)c(=O)c1C#N	-8	-15	-8	11	x	-5
O=C(CN1C(=O)CCC1=O)Nc1cccc2c1C(=O)NC2=O	-8	x	-1	41*	x	-4
CN(C)CC#Cc1ccc([C@@H]2[C@@H](CO)N3CCCCN(C(=O)CN(C)C)C[C@H]23)cc1	7	4	2	12	-1	61*
COc1ccc(N2CCN(c3nc4c(c(=O)n(C)c(=O)n4C)n3Cc3ccccc3)CC2)cc1	x	-11	x	x	5	x
COc1ccc2c3c(n(C)c2c1)[C@@H](CO)NCC31CCN(Cc2cc(-c3ccccc3)on2)CC1	37*	35	-4	4	x	59*
COc1ccc(C[C@@H]2CCn3cc(nn3)COC[C@H](C(C)C)NC2=O)cc1	-4	x	0	13	x	2
CN(C)CC#Cc1ccc([C@H]2[C@H]3CN(C(=O)c4cccnc4)CC(=O)N3[C@H]2CO)cc1	35*	2	-1	14	x	3
C[C@@H]1CN([C@H](C)CO)C(=O)c2cc(C3=CCCC3)cnc2O[C@H]1CN(C)C(=O)Cc1ccncc1	0	3	1	-2	4	6
COc1ccc2c3c(n(C)c2c1)[C@@H](CO)N(CC1CC1)CC31CN(C(=O)c2ccccc2)C1	-1	-4	-2	-1	x	-1
C[N+](C)(C)CCCNC(=O)c1ccc(/C=N/O)nc1	0	x	109*	-1	x	-7
C#CCOCCOCCOCCNc1nc(N2CCN(C(=O)[C@H](CCCN=C(N)N)n3cc(C(N)[C@@H](C)CC)nn3)CC2)nc(N2CCN(C(=O)[C@H](CC(N)=O)n3cc([C@@H](N)C(C)C)nn3)CC2)n1 (stereo partly drawn)	x	-4	-4	16	-26	41
COc1ccc(CN(C)C[C@H]2OCCCC[C@@H](C)Oc3ccc(NS(=O)(=O)c4cccs4)cc3C(=O)N([C@@H](C)CO)C[C@H]2C)cc1	6	-5	-23	-11	5	20
CCCCCCn1c(-c2cccs2)n[nH]c1=S	-4	1	4	46*	-2	-7
O=C(Nc1ccc(-c2ccccc2)cc1)c1ccco1	-2	0	41*	15	-6	-18
Cc1ccc(S(=O)(=O)Nc2ccc3c(c2)C(=O)N([C@H](C)CO)C[C@@H](C)[C@H](CN(C)C(=O)C2CCCCC2)OCCCC[C@@H](C)O3)cc1	5	2	2	-16	4	17
CN1C(=O)c2cc(NC(=O)c3ccc(F)c(F)c3)ccc2OC[C@@H]2O[C@@H](CC(=O)N3CCOCC3)CC[C@H]21	1	0	3	x	-5	12
